Assay [1] in a line: anti-His antibody binders, primary screen, artefact control for SMM control protein annotation, biochemical, small-molecule microarray, 635 nm fluorescence (AID 1128).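 Also: score merges feature fluorescence with signal-to-noise for each printed compound spot.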 The conditions noted are these: anti-His Alexa647 antibody binding, higher = more signal.
Assay [2] concerns Human papillomavirus type 1a E7 protein (residues 1-88). The assay can be described thus: HPV1a E7 small-molecule binders, primary screen, biochemical, small-molecule microarray, residues 1-88, 635 nm (AID 1129). The conditions noted are these: small-molecule microarray binding, fluorescence 635 nm; higher = more signal.
Assay [3] concerns the target Focal adhesion kinase 1 (Homo sapiens) (UniProt Q05397). Put plainly: small-molecule microarray binders of FAK, primary screen, biochemical, 635/667 nm fluorescence, BSA, DTT (AID 1130).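 Also: composite of spot emission at 667 nm and signal to noise over triplicate slides.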 The note with it: PTK2 binding, 635 nm fluorescence, higher = more signal.
For assay [4], the system named is Fibrinogen (Alexa647-labelled). The assay can be described thus: fibrinogen binders on compound microarrays, profiling panel, artefact control for SMM control-protein annotation, biochemical, small-molecule microarray, 635/667 nm fluorescence (AID 1131).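 Also: z-score merges 667 nm fluorescence with per-spot signal-to-noise over triplicate slides.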 The note with it: fibrinogen-A647 binding fluorescence, higher = more signal.
In assay [5] the target is Follistatin (Homo sapiens) (UniProt P19883). Put plainly: follistatin binders on small-molecule microarrays, primary screen, biochemical, small-molecule microarray, 635/667 nm fluorescence (AID 1132). The note with it: FST binding, 635 nm fluorescence, higher = more signal.
The target in assay [6] is Fibroblast growth factor 2 (Homo sapiens) (UniProt P09038). Put plainly: FGF2 binders on small-molecule microarrays, primary screen, biochemical, small-molecule microarray, 635/667 nm fluorescence (AID 1133). The conditions noted are these: small-molecule microarray binding, FGF2, fluorescence 635/667; higher = more signal.
Assay [7] is described as follows: mitochondrial membrane potential change in A549 cells, profiling panel, cell-based, JC-1 fluorescence, basal, 24 h, 100 nL (AID 1138).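 Also: A549 lung adenocarcinoma cells under basal conditions with no added stimulus; test concentration not given here.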 The note with it: higher = more signal.
The subject of the next assay is Lefty1. Put plainly: Lefty1 binders on small-molecule microarrays, primary screen, biochemical, small-molecule microarray, 635/667 nm fluorescence (AID 1139). The conditions noted are these: small-molecule microarray binding, fluorescence 635/667; higher = more signal.
Assay [8] has as its system wheat germ agglutinin (Triticum aestivum), Alexa647-labelled. The assay can be described thus: wheat germ agglutinin binders on compound microarrays, profiling panel, artefact control for SMM control-protein annotation, biochemical, small-molecule microarray, 635/667 nm fluorescence (AID 1140).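 Also: score merges 667 nm feature emission with signal to noise over triplicate slides.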 The note with it: WGA-A647 binding, 635 nm fluorescence, higher = more signal.

For assay [9], the target named is Luciferin 4-monooxygenase (Photinus pyralis) (UniProt P08659). Put plainly: firefly luciferase enzyme inhibitors, primary screen, biochemical, luminescence, purified enzyme, 2006 set (AID 1141).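 Also: cell-free assay with purified firefly luciferase at 100 ng per well in PBS; test concentration not given here.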 The note with it: SteadyGlo luminescence, 30 min, higher = more signal, called active from +8 up or from −8 down.
For assay [10], the system named is Wnt5a (protein binding on small-molecule microarray). Put plainly: Wnt5a binders on small-molecule microarray, primary screen, biophysical, 635/667 nm fluorescence (AID 1142).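 Also: fluorescence read at 667 nm with signal to noise per printed feature.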 The conditions noted are these: 635 nm fluorescence, higher = more signal.
Assay [11] in a line: cell viability in Huh7 cells, primary screen, cytotoxicity control for HCV replication inhibitor project, CellTiter-Glo luminescence, basal, 48 h (AID 1143).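 Also: Huh7 hepatoma cells carrying a hepatitis C replication reporter with no stimulus; test concentration not given here.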 The note with it: Huh7 HCV replicon, higher = more signal, called active from +8 up or from −8 down.
A short description of assay [12]: P. aeruginosa biofilm formation inhibitors, primary screen, PAO1 strain, BacTiter-Glo luminescence, LB-PBS (AID 1144). The conditions noted are these: 12 h, higher = more signal.
The nature of assay [13]: CREB reporter modulators without forskolin, primary screen, cell-based, PC12, CRE-LacZ reporter, unstimulated (AID 1145). The note with it: no forskolin, luminescence, 4.5 h, higher = more signal, called active from +8 up or from −8 down.
Assay [14] can be described thus: CREB reporter modulators under forskolin, primary screen, cell-based, PC12, CRE-LacZ reporter, forskolin-stimulated (AID 1146).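 Also: PC12 cells with 6xCRE LacZ reporter stimulated by forskolin 10 µM; beta-galactosidase reporter signal reflecting CREB driven transcription.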 The note with it: luminescence, 4.5 h, higher = more signal, called active from +8 up or from −8 down.
Assay [15] has as its target Streptavidin (Streptomyces avidinii) (UniProt P22629). The assay can be described thus: streptavidin binders on small-molecule microarray, primary screen, artefact control for SMM compound annotation, biophysical, 635/667 nm fluorescence (AID 1147).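 Also: signal reflects streptavidin binding to arrayed compounds as a control protein.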 The note with it: streptavidin binding, higher = more signal.
Assay [16] is described as follows: small-molecule binders of probe aInhba, primary screen, biochemical, small-molecule microarray, 635/667 nm fluorescence (AID 1148).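 Also: score merges 667nm spot fluorescence with signal-to-noise for antibody binding to printed compounds.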 The note with it: higher = more signal.
The target of assay [17] is Torsin-1A (Homo sapiens) (UniProt O14656). Put plainly: torsin A binders from cell lysate, primary screen, small-molecule microarray, wild-type, 635/667 nm (AID 1149). The conditions noted are these: COS7 hTOR1A-WT lysate, 635 nm fluorescence, higher = more signal.
Assay [18] shares this target. Put plainly: small-molecule binders of mutant TOR1A in lysate, primary screen, cell lysate, small-molecule microarray, COS7 lysate, 635/667 nm fluorescence (AID 1150).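 Also: score pools 667 nm emission and signal to noise measuring lysate protein binding.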 The note with it: COS7 hTOR1A mutant lysate, 635 nm fluorescence, higher = more signal.
The subject of assay [19] is Sonic hedgehog protein (Shh). Put plainly: small-molecule binders of Shh protein, primary screen, biochemical, small-molecule microarray, 635/667 nm fluorescence (AID 1151).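 Also: Shh protein binding to compounds spotted on small-molecule microarray slides; score combines spot fluorescence intensity with signal-to-noise across triplicate slides.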 The note with it: small-molecule microarray binding, 635 nm fluorescence; higher = more signal.

The source made the active and inactive calls. Unless noted, no rule for the calls is given here.

Sequence of Focal adhesion kinase 1 (Homo sapiens) (Q05397 whole entry, looked up): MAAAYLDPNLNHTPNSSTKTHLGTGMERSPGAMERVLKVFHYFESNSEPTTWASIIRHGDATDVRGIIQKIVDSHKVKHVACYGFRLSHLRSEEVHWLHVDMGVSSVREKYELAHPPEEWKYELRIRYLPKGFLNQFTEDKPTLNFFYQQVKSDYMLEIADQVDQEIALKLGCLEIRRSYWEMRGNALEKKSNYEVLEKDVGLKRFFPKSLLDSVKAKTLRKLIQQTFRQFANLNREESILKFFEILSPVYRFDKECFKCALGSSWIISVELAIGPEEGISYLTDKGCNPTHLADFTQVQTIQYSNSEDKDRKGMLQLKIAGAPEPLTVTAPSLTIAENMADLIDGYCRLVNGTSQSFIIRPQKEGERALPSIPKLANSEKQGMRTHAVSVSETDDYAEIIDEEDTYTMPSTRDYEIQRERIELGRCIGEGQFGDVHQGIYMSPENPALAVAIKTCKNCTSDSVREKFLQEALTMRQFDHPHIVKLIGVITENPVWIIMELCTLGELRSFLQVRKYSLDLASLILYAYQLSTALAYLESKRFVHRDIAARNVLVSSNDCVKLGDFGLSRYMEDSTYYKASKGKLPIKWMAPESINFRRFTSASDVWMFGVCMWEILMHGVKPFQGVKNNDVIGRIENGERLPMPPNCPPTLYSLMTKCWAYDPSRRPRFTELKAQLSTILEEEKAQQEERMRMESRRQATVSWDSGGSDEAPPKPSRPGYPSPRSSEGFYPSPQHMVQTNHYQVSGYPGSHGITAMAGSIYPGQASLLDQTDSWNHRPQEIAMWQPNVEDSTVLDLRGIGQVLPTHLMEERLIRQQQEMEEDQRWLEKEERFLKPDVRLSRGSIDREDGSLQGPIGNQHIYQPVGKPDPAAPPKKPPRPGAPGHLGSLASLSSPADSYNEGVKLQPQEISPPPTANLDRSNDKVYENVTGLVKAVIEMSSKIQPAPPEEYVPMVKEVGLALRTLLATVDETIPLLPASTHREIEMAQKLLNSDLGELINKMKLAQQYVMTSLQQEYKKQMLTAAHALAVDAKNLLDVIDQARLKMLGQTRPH
Sequence of Streptavidin (Streptomyces avidinii) (P22629 whole entry, looked up): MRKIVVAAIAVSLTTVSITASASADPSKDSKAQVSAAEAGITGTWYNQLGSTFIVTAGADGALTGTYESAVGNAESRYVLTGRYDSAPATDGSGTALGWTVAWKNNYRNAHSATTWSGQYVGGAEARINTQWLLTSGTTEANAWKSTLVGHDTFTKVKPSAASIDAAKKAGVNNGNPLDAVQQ
Sequence of Torsin-1A (Homo sapiens) (O14656 whole entry, looked up): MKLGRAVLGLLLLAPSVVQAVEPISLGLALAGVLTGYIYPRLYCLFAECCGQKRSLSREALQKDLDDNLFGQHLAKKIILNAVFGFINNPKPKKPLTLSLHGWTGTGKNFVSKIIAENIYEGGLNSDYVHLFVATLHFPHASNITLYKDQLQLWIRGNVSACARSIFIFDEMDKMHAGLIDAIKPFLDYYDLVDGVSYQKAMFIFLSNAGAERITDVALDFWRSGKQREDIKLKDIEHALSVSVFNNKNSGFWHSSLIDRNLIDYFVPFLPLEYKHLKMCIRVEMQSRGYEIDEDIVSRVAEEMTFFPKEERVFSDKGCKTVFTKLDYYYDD
Sequence of Fibroblast growth factor 2 (Homo sapiens) (P09038 whole entry, looked up): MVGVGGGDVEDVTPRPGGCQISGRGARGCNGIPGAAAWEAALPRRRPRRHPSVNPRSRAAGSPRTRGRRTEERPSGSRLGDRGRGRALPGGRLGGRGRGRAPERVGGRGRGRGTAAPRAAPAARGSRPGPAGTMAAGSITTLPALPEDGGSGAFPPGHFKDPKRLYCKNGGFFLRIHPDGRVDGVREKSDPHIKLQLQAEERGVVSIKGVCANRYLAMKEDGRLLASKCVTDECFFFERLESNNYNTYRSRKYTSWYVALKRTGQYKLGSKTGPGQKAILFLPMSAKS
Sequence of Luciferin 4-monooxygenase (Photinus pyralis) (P08659 whole entry, looked up): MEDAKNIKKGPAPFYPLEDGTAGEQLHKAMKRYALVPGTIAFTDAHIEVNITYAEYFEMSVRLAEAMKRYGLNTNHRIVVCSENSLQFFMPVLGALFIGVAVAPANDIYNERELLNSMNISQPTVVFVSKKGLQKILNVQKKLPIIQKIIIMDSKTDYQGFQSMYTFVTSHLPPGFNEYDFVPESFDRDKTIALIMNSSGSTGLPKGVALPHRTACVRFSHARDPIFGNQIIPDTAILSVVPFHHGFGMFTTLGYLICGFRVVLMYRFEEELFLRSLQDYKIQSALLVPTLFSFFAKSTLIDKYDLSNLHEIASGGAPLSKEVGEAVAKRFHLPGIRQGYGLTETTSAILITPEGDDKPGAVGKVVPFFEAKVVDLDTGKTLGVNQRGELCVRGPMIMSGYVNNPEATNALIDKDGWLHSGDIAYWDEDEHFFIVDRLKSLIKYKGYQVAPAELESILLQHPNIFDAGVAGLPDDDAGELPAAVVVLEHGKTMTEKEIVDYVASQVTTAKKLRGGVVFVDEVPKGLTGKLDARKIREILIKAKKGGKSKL
Sequence of Follistatin (Homo sapiens) (P19883 whole entry, looked up): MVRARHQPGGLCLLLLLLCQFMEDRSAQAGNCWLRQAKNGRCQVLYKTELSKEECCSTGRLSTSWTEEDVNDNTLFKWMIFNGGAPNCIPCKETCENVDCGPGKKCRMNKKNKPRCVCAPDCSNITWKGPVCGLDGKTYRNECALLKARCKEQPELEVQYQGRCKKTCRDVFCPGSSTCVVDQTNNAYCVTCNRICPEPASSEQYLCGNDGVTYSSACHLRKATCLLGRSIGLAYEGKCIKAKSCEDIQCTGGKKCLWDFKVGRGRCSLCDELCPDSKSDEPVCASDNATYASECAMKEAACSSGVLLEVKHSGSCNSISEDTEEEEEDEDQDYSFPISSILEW

As to `[N-]=[N+]=Nc1ccccc1C[C@]1(C(=O)N2CCCCC2)COC(c2ccc(OCCCO)cc2)=N1`, the composite z-score in assay [1] is 1.33; in [2], 1.15; in [3] it was 0.65; in assay [4] it was 1.01; in [5] it was 0.601; in assay [6] it was -0.0446. Further, the composite z-score is 0.308 in the assay on Lefty1; 0.523 in [8]; 0.427 in [10]; 1.22 in [15]; 0.0108 in [16]; 0.552 with Torsin-1A (Homo sapiens) [17]. The results for the composite z-score (with Torsin-1A (Homo sapiens) [18]; in [19]) were 0.742 and -0.385, respectively. In addition, the z-score in assay [7] was 0.124; in assay [9], -6.97 (inactive); in assay [11] it was -4.35 (inactive); in [12], 1.38 (inactive); in [13] it was 1.01 (inactive); in assay [14], -0.57 (inactive).
Turning to `CCCCCN1CC=CC23O[C@@H]4C=CCOC(=O)[C@@H]4[C@H]2C(=O)N(C(C)CO)[C@@H]3C1=O` (stereo not given in full), the composite z-score was -0.396 in assay [1]; -0.669 in [2]; 0.174 in assay [3]; -0.235 in [4]; -1.12 in assay [5]; -0.495 in assay [6]. For the same compound, the composite z-score is -1.23 with Lefty1; -0.383 in assay [8]; -0.614 in assay [10]; -0.541 in [15]; -0.128 in assay [16]; 0.909 in the assay with Torsin-1A (Homo sapiens) [17]. In addition, the figures for the composite z-score (with Torsin-1A (Homo sapiens) [18]; in assay [19]) were -0.979 and -0.424, respectively. Also, the z-score in assay [7] is -0.197; in [9], 0.101 (inactive); in assay [11], 0.463 (inactive); in assay [12] it was 0.397 (inactive); in assay [13] it was -0.216 (inactive); in assay [14], -0.315 (inactive).
Consider `C#CCN1[C@H](/C=C/C2CC2)[C@H](Cc2ccccc2)OC(=O)[C@@H]1Cc1ccccc1`, for which the composite z-score worked out at 0.924 in assay [1]; 0.743 in assay [2]; 0.229 in assay [3]; 0.884 in [4]; 0.578 in [5]; 0.242 in [6]. In addition, the composite z-score with Lefty1 is 0.536; in assay [8], -0.153; in assay [10], -0.18; in assay [15], -0.929; in [16], -0.0675; in the assay with Torsin-1A (Homo sapiens) [17], 0.349. Besides, the composite z-score with Torsin-1A (Homo sapiens) [18] came out at 0.429; in [19] it was 1.12. Moreover, the z-score in [7] was 3.8; in [9] it was -0.373 (inactive); in assay [11], -3.28 (inactive); in [12] it was 0.854 (inactive); in [13] it was 1.04 (inactive); in assay [14], 1.29 (inactive).
Take `COC(=O)C(CC#Cc1ccc2c(c1)[C@]1(C(=O)N2)[C@H](c2ccc(O)cc2)N2[C@H](c3ccccc3)[C@H](c3ccccc3)OC(=O)[C@H]2[C@@H]1C(=O)N1CCN(c2ncccn2)CC1)C(=O)OC`: the composite z-score turned out to be 3.29 in [1]; 1.23 in [2]; 0.809 in assay [3]; 0.975 in assay [4]; 0.771 in [5]; 0.208 in assay [6]. Moreover, the composite z-score in the assay on Lefty1 was found to be 0.162; in assay [8] it was 1.2; in assay [10], 0.131; in [15] it was 0.709; in assay [16], 0.313; with Torsin-1A (Homo sapiens) [17] it was 0.131. Also, the figures for the composite z-score (with Torsin-1A (Homo sapiens) [18]; in [19]) were 0.338 and 0.618, respectively. In addition, the z-score in assay [7] was -0.35; in assay [9] it was -0.078 (inactive); in [11], -2.25 (inactive); in assay [12], -1.08 (inactive); in assay [13] it was -0.644 (inactive); in [14], -0.0048 (inactive).
On to `CC[C@@H]1C=C(C(=O)O)[C@H](c2ccc(C)cc2)N1S(=O)(=O)c1ccc(C)cc1`, for which the composite z-score in [1] was -0.479; in [2], 1.23; in assay [3] it was 0.827; in assay [4], 0.915; in assay [5], 0.163; in assay [6], 0.0388. For the same compound, the composite z-score in the assay on Lefty1 is 0.285; in assay [8] it was 0.568; in assay [10], -0.412; in assay [15], 0.583; in [16], 0.0516; with Torsin-1A (Homo sapiens) [17], 0.063. Besides, the composite z-score was 0.247 with Torsin-1A (Homo sapiens) [18] and -0.103 in [19]. For the same compound, the z-score in [7] is -0.233; in [9] it was 2.28 (inactive); in [11] it was -0.52 (inactive); in assay [12] it was -0.498 (inactive); in assay [13], -0.527 (inactive); in assay [14], 1.03 (inactive).

For the origin of these results see PubChem BioAssay.
